Measured values from PubChem BioAssay AID1439 (NMMLSC, 2008).
Hit rate of the full screen: of about 220,000 compounds, about 770 (0.35%) were called active. Not shown: some 15% with an inconclusive outcome. Shown is part of a subset that was picked to be rich in actives. Unmarked numbers belong to inactive results. Rule as the data show it: active = binding response below about 49% or above about 150%; inconclusive = no clear call, values can overlap the other calls; inactive = in between. Residues, ends and D or L forms follow the SMILES beside them. *: point of attachment. OPac = O=C(CO*)c1ccccc1; Bz = O=C(c1ccccc1)*

Target: Guanine nucleotide-binding protein G(o) subunit alpha (Homo sapiens) (UniProt P09471)
Sequence (P09471 whole entry, looked up): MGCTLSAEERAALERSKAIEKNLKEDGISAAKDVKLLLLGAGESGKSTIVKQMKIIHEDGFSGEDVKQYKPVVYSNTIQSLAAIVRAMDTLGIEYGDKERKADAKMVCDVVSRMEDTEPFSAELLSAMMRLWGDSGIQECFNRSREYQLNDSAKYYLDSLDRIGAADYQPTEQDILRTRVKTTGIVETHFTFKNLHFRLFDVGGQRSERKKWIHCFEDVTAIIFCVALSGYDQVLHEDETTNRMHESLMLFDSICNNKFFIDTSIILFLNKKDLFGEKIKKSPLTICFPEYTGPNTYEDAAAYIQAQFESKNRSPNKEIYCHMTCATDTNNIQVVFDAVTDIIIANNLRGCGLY
Experiment: RGS7-Galphao binding modulators, primary screen, biochemical, multiplexed bead flow cytometry (AID 1439);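 also: fluorescent Galphao held in activated GDP-AlF4 state binding bead-coupled RGS7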
Conditions: at 10 µM, actives lie on both sides

Row | SMILES | binding response (% of control)
1 | C=CCn1c(=NC(=O)c2cccs2)sc2cc(NC(C)=O)ccc21 | 152% (active)
2 | CN1CCN(CCCCOc2ccccc2-c2ccccc2)CC1 | 102%
3 | O=C(COc1ccccc1)N1CCc2ccccc2C1 | 103%
4 | Cc1cc2c(c(=O)n1Cc1ccco1)C(c1ccccc1)C(C#N)=C(N)O2 (centres undefined) | 101%
5 | COc1cc(/C=C/C(=O)N2c3ccccc3Sc3ccc(C(F)(F)F)cc32)cc(OC)c1OC | 104%
6 | O=C(Nc1ccn(Cc2ccc(F)cc2)n1)c1ccncc1 | 100%
7 | CN(C)CCN=c1cc(-c2ccccc2)oc2ccc(Cl)cc12 | 155% (active)
8 | O=C(CCc1ccccc1)Nc1ccc(NC(=O)C2CCCCC2)nc1 | 105%
9 | COC(=O)Cn1cc(/C=C/[N+](=O)[O-])c2ccccc21 | 102%
10 | OCCC1CN(Cc2ccccc2-c2ccco2)CCN1Cc1ccsc1 (centres undefined) | 95.9%
11 | COc1ccc(C(=O)CSc2nc(C)cc(C)n2)cc1[N+](=O)[O-] | 103%
12 | CCOC(=O)C1Sc2[nH]c(=O)sc2C(c2ccc(Cl)cc2)C1C(=O)OCC (centres undefined) | -17.7% [inhibitor] (active)
13 | COc1cc(C2/C(=C(\O)c3ccc4c(c3)CC(C)O4)C(=O)C(=O)N2Cc2ccco2)ccc1O (centres undefined) | 17.7% [inhibitor] (active)
14 | CCOC(=O)N1CCN(C(=O)COc2ccc(Cl)cc2C)CC1 | 102%
15 | Cc1c(CN2CCC(C)CC2)c(=O)n(-c2ccccc2)n1C | 97%
16 | CCOc1ccccc1NC(=O)CCN1CCN(S(=O)(=O)c2ccc(OC)cc2)CC1 | 100%
17 | O=S1(=O)CCC(NC(=S)SCc2ccccc2Br)C1 (centres undefined) | 97.5%
18 | Cc1cccc(N2CCN(Cc3c(C)n(C)n(-c4ccccc4)c3=O)CC2)c1C | 103%
19 | Cc1cc(C)nc(/N=C2\NC(=O)CC(C(=O)O)N2c2ccc(Cl)cc2Cl)n1 (centres undefined) | 170% (active)
20 | Cc1cc(C)n2nc(C(=O)N(C)C(c3ccccc3)c3ccccc3)nc2n1 | 99%
21 | O=C(O)c1ccccc1-c1ccccc1C(=O)NCc1cccnc1 | 104%
22 | Cc1ccc(NC(=O)CN2CCCCC2)c2c1CC(C)(C)O2 | 103%
23 | CC(=O)Nc1ccc(NC(=O)COc2ccccc2C(=O)Nc2cccc(Cl)c2Cl)cc1 | 94.1%
24 | CC(=O)c1ccc(NC(=O)C(C)N(C)CC(=O)Nc2ccccc2Cl)cc1 (centres undefined) | 98.2%

Row | SMILES | binding response (% of control)
25 | O=C(C1CCN(C2CCN(Cc3ccc4cc(F)ccc4n3)CC2)CC1)N1CCCC1 | 106%
26 | COc1cccc2c1OCC(CN1CCN(C3CCCCC3)C(CCO)C1)=C2 (centres undefined) | 103%
27 | O=C(Nc1cccc(F)c1)c1coc(=O)c(Br)c1 | 45.3% [inhibitor] (active)
28 | O=C(CSc1ccc2nnc(-c3ccccc3)n2n1)N1CCCc2ccccc21 | 207% (active)
29 | CN(CCc1ccccn1)C(=O)CCC1CCCN(Cc2ccccc2OC(F)F)C1 (centres undefined) | 102%
30 | OCCC1CN(Cc2cccc(OC3CCCC3)c2)CCN1Cc1ccsc1 (centres undefined) | 102%
31 | Cc1cc(C)n2nc(SCC(=O)NC(=O)NCc3ccco3)nc2n1 | 102%
32 | C=CCN1C2CCCC1CC(NC(=S)Nc1cccc(OC)c1)C2 (centres undefined) | 102%
33 | O=C(O)CCCCCNc1ncnc2ccc(Br)cc12 | 91.8%
34 | CCC(=O)NC(=S)Nc1ccc(NC(=O)c2ccco2)c(Cl)c1 | 102%
35 | Cc1cc(NC(=O)COc2ccc(Cl)cc2Cl)n(CCC#N)n1 | 93.9%
36 | COc1ccc(CC(=O)N/N=C(\C)c2ccccn2)cc1 | 93.4%
37 | O=C(Cc1c[nH]c2ccccc12)OCCOC(=O)Cc1c[nH]c2ccccc12 | 95%
38 | Cc1ccc(N2C(=O)C(Cc3ccccc3)NC2=S)cc1 (centres undefined) | 99%
39 | COc1cc2c(cc1OC)CN(C(=O)c1cc(=O)c3ccccc3o1)CC2 | 97.6%
40 | COc1ccc(Br)cc1/C=N/NC(=O)c1cccc(S(=O)(=O)N2CCOCC2)c1 | 112%
41 | Cc1nc2ccccc2c(C)c1C(=O)c1ccc(F)cc1 | 97.5%
42 | Cc1c(NC(=O)c2coc(=O)c(Br)c2)c(=O)n(-c2ccccc2)n1C | 101%
43 | O=C(CN1CCN(c2ccc(Cl)cc2)CC1)N1CCCC1 | 102%
44 | O=C(NCc1ccco1)C(=O)c1cn(CC(=O)N2CCCCCC2)c2ccccc12 | 93.9%
45 | COc1ccccc1NC(=O)CCCc1c[nH]c2ccccc12 | 312% (active)
46 | CC1=CC=CN2C1=NC(=O)CC2(C)C(=O)N(CC(=O)NC1CCCC1)c1ccccc1C (centres undefined) | 104%
47 | COc1cc(OC)cc(C(=O)NCCSCc2ccco2)c1 | 98.2%
48 | Cc1ccc(C(=O)Nc2ccc(C)c(S(=O)(=O)N(C)C)c2)s1 | 99.1%

Row | SMILES | binding response (% of control)
49 | COCC(C)n1c(C)cc(C(=O)COc2ccc(C)nc2[N+](=O)[O-])c1C (centres undefined) | 100%
50 | CC(C)CC(CC(C)C)=NNC(=O)c1ccc(CSc2nncn2C)cc1 | 99.5%
51 | O=S(=O)(c1ccc(-c2ccccc2)cc1)N1CCCC1 | 106%
52 | CCCCOC(=O)Cn1c(=N)n(CCN(CC)CC)c2ccccc21 | 165% (active)
53 | COc1ccc(C2CC(c3ccccc3)Nc3ncnn32)cc1 (centres undefined) | 93.2%
54 | O=C(CCCCCn1c(=O)[nH]c2ccccc2c1=O)NCCc1c[nH]c2ccccc12 | 102%
55 | CCCC(=O)N=c1sc2cccc(F)c2n1C | 18% [inhibitor] (active)
56 | COCCn1c(C)cc(C(=O)COC(=O)/C=C/c2cccc(OC)c2)c1C | 92.8%
57 | NC(=O)C1(N2CCCCC2)CCN(C(=S)Nc2ccc(Cl)cc2)CC1 | 108%
58 | CC(C)CC(=O)N1CCC(O)(CS(=O)(=O)Cc2ccccc2)CC1 | 103%
59 | Cc1ccc(N=Nc2c(C)[nH]n(-c3ccccc3)c2=O)cc1 | 100%
60 | Cc1ccc(S(=O)(=O)N(C)CC(=O)NC2CCCC2)cc1 | 98.3%
61 | NC(=O)CSc1c[nH]c2ccccc12 | 25.2% [inhibitor] (active)
62 | Cc1c(-c2cccc(Cl)c2)nc2ccccc2c1C(=O)OCC(=O)N(C)C1CCS(=O)(=O)C1 (centres undefined) | 97%
63 | O=C(Nc1ccccc1)c1cccnc1Nc1ccccc1 | 99.9%
64 | NC(=O)c1ccc(CN2CCC(Cc3ccccc3)CC2)cc1 | 99.1%
65 | CN1C(=O)/C(=C/c2ccc(C(=O)NC3CCCC3)cc2)Oc2ccccc21 | 98.8%
66 | CCCn1nnnc1NC(=O)COc1ccc(Cl)cc1C | 17.1% [inhibitor] (active)
67 | CCCn1c(SCC(=O)N2CCc3ccccc32)nnc1-c1ccncc1 | 96%
68 | CCn1ccnc1CN(C)Cc1nc(-c2ccc3c(c2)OCO3)no1 | 96.5%
69 | CC(Nc1nc(N2CCOCC2)nc2ccccc12)c1ccccc1 (centres undefined) | 103%
70 | COC(=O)c1ccccc1OCC(=O)N1CCN(c2ccc(Cl)cc2)CC1 | 290% (active)
71 | O=S(=O)(c1ccccc1)N(CC(O)CN1CCCCC1)c1ccccc1 (centres undefined) | 110%
72 | COc1cc(OC)nc(NC(=O)CCl)n1 | 100%

Row | SMILES | binding response (% of control)
73 | O=C(OCC1O[C@@H](OC(=O)c2cc(O)c(O)c(O)c2)[C@@H](OC(=O)c2cc(O)c(O)c(O)c2)[C@@H](OC(=O)c2cc(O)c(O)c(O)c2)[C@@H]1OC(=O)c1cc(O)c(O)c(O)c1)c1cc(O)c(O)c(O)c1 (some centres undefined) | 20.5% [inhibitor] (active)
74 | O=C(Nc1cccc(F)c1)c1ccc(S(=O)(=O)N2CCCC2)cc1 | 97.7%
75 | CCCNC(=O)c1c(Cl)cnn1-c1ccc(C)cc1 | 96.6%
76 | CC(=O)N1CCc2cc(Br)cc(S(=O)(=O)CCC(=O)Nc3c(C)n(C)n(-c4ccccc4)c3=O)c21 | 98.9%
77 | CN1CCN(C(CNS(=O)(=O)c2cccs2)c2cccnc2)CC1 (centres undefined) | -9.98% [inhibitor] (active)
78 | Cc1c(NC(=S)NC(=O)CCc2ccccc2)c(=O)n(-c2ccccc2)n1C | 103%
79 | CC1CC(C)CN(CCC(=O)Nc2ccc3c(c2)CCC3)C1 (centres undefined) | 104%
80 | CCOC(=O)C1=C(C)NC(=O)N(C(C)=O)C1c1ccc(Cl)cc1 (centres undefined) | 104%
81 | O=C(NC1CC1)c1cccc(Br)c1 | 102%
82 | Cc1ccc(S(=O)(=O)CC(=O)Nc2c(C)n(C)n(-c3ccccc3)c2=O)cc1 | 95.9%
83 | Cc1nc2cc(NC(=O)NC3CC3)ccc2n1C | 99%
84 | CCC(=O)N1CCC(C(N)=O)(N2CCCCC2)CC1 | 161% (active)
85 | Cc1ccc(S(=O)(=O)NCCc2nnc3ccc(SCc4cccnc4)nn23)cc1 | 95.6%
86 | O=C(CN1CCCCC1)N1c2ccccc2Sc2ccc(C(F)(F)F)cc21 | 27.5% [inhibitor] (active)
87 | CC(OC(=O)c1ccc2ccccc2n1)C(=O)c1ccccc1 (centres undefined) | 104%
88 | O=C(CNC(=O)c1ccccc1)NCC(=O)OCC(=O)c1ccccc1 (Bz-Gly-Gly-OPac) | 113%
89 | Cc1ccc(CN2CCN(Cc3ccccc3-c3ccco3)CC2CCO)o1 (centres undefined) | 90.6%
90 | OCC1(CCc2ccccc2)CCN(Cc2ccc3nsnc3c2)CC1 | 96.7%
91 | COc1cccc(C(=O)NCCSc2ccc(Br)cc2)c1 | 16.5% [inhibitor] (active)
92 | COc1ccc(CC(=O)n2nc(-c3cccnc3)nc2N)cc1 | 97.3%
93 | COc1cccc(-n2nc(C(=O)N3CCN(Cc4ccccc4)CC3)c3ccccc3c2=O)c1 | 98.7%
94 | CCOC(=O)c1[nH]cnc1C(=O)Nc1ccccc1C | 100%
